Test results from PubChem BioAssay.
Values joined by “and” are separate entries in the source; they are usually repeats but may differ in a detail not shown here. Identical values can stand only once. Active and inactive are the calls of the source. Rule as the data show it, unless noted: active = inhibition above about 80%; inactive = the rest.

Key:
[1] = viability loss with induced miR-34 in A549 – imaging, A549 dox-inducible miR-34, nuclei and caspase counts, primary screen (AID 1347080;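 active = compounds whose cell count with miR-34 switched on is under 0.7 times the count with it off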); settings: A549 miR-34 inducible, Hoechst nuclei count, 48 h
[2] = MELAS cybrid and Rieske KO viability enhancers – cell-based, MELAS cybrids, Rieske KO mouse fibroblasts, CellTiter-Glo, primary screen (AID 1508586;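 active = mean z-score across replicates of 1.96 or higher in either the MELAS or the Rieske mutant cell line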;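 also: z relative to plate mean and SD of compound and empty wells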); settings: low glucose
[3] = growth inhibition, single agent or in combination, cell-based, chromothripsis tumors, cisplatin or BGB combos (AID 1671449); settings: LFS_MB_P medulloblastoma cells;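 also: cells exposed for 96 hours; 0% = vehicle DMSO and 100% = killing by high DMSO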
[4] = growth inhibition, single agent and combos, cell-based, chromothripsis tumors, cisplatin or BGB combos (AID 1671450); settings: HDN33 neuroblastoma cells, stronger effect = higher value;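 also: cells exposed to compound for four days; 0% = vehicle DMSO and 100% = cell killing by high DMSO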
[5] = growth inhibition, single agents and combos, ICB984, cell-based, cisplatin or BGB combos, synergistic combos for chromothripsis tumors (AID 1671451; call rule not given here;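 also: cells exposed for 96 hours before readout; 0% = vehicle DMSO and 100% = killing by high DMSO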); settings: ICB984 medulloblastoma cells, drug combinations, stronger effect = higher value
[6] = growth inhibition, single agents and combos, LFS_MB_1R, cell-based, cisplatin or BGB combos, synergistic combos for chromothripsis tumors (AID 1671452); settings: LFS_MB_1R medulloblastoma cells, stronger effect = higher value;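 also: cells exposed for 96 hours before readout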
[7] = growth inhibition, single agents and combos, HTB85, cell-based, BGB or cisplatin IC20 combos, synergistic combos for chromothripsis tumors (AID 1671453); settings: HTB85 osteosarcoma cells, drug combinations, stronger effect = higher value;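 also: cells exposed for 96 hours before readout; 0% = vehicle DMSO and 100% = high DMSO killing control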
[8] = growth inhibition, single agents and combos, CRL2098, cell-based, BGB or cisplatin IC20 combos, synergistic combos for chromothripsis tumors (AID 1671454); settings: CRL2098 osteosarcoma cells, drug combinations, stronger effect = higher value;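 also: cells exposed for 96 h before readout; 0% = vehicle DMSO and 100% = killing by high DMSO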
[9] = growth inhibition, single agents and combos, HD-MB03, cell-based, BGB or cisplatin IC20 combos, synergistic combos for chromothripsis tumors (AID 1671455; in the data active = inhibition above about 83%;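 also: 0% = vehicle DMSO and 100% = high DMSO as cytotoxic control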); settings: HD-MB03 medulloblastoma cells, stronger effect = higher value
[10] = growth inhibition, single agents and combos, UWB1.289, cell-based, BGB or cisplatin combos, synergistic combos for chromothripsis tumors (AID 1671456); settings: UWB1.289 ovarian carcinoma cells, stronger effect = higher value;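 also: cells exposed to compound for four days; 0% = vehicle DMSO and 100% = killing by high DMSO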
[11] = growth inhibition, single agents and combos, LFS_MB_2R, cell-based, cisplatin combos, synergistic combos for chromothripsis tumors (AID 1671457); settings: LFS_MB_2R medulloblastoma cells, stronger effect = higher value;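 also: cells exposed to compound for four days before readout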
[12] = growth inhibition, MDA-MB-436, cell-based, BGB or cisplatin combos, synergistic combos for chromothripsis tumors (AID 1671458; call rule not given here;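 also: cells exposed for 96 hours; 0% = vehicle DMSO and 100% = killing by high DMSO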); settings: MDA-MB-436 breast carcinoma growth inhibition, drug combinations, stronger effect = higher value
[13] = UWB1.289_BRCA1 ovarian cancer growth, cell-based, BGB or cisplatin combinations (AID 1671459); settings: UWB1.289 BRCA1 ovarian carcinoma, drug combinations, stronger effect = higher value
[14] = drug combination toxicity in non-malignant astrocytes – cell-based, BGB or cisplatin IC20 combos, cytotoxicity control for chromothriptic childhood tumor combination screen (AID 1671460); settings: Human astrocytes, viability inhibition, drug combinations, at 0.5 µM, stronger effect = higher value;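 also: cells exposed to compounds for 96 hours before viability readout; 0% = vehicle and 100% = killing control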
[15] = BT084 cell growth, single and combined drugs, ICGC_MB145, cisplatin and BGB IC40 combos (AID 1671461); settings: BT084 medulloblastoma cells, drug combinations, stronger effect = higher value;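 also: cells exposed to drugs for 96 hours; 0% = vehicle DMSO and 100% = high DMSO full killing control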
[16] = RCMB18 cell growth, single agent and combined, cisplatin and BGB IC40 combos (AID 1671462); settings: RCMB18 medulloblastoma cells, stronger effect = higher value;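 also: cells exposed to compound for four days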
[17] = CRL1545 cell growth, single agent and combined, cisplatin and BGB IC20 combos (AID 1671464); settings: CRL1545 osteosarcoma cells, stronger effect = higher value;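 also: cells exposed to compound for 96 hours before readout; 0% = vehicle DMSO and 100% = high DMSO killing control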
[18] = compounds altering viability of human ES cells (AID 493140; call rule not given here;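 also: cells exposed to compounds for four days before counting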); settings: human embryonic stem cell survival screen; stronger effect = higher value
[19] = P. berghei load reduction in hepatocytes – cell-based, HepG2, luciferase luminescence, HepG2 viability, primary screen (AID 624349; in the data active = parasite load remaining mostly below about 12%, no sharp cut-off; inactive = mostly above about 10%;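 also: 100% = mean of DMSO negative control wells on the same plate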); settings: P. berghei liver stage in HepG2, luciferase luminescence, concentration not given here; parasite load remaining: stronger effect = lower value; viability: measured here: HepG2 viability without parasites
[20] = stronger effect = lower value, cell number ratio, induced over uninduced
[21] = measured here: relative caspase fold change +Dox/-Dox
[22] = measured here: total cells with miR-34 induction, stronger effect = lower value
[23] = measured here: total cells without miR-34 induction
[24] = MELAS cybrid survival, CellTiter-Glo 48 h, stronger effect = higher value
[25] = Rieske KO mouse fibroblast survival, CellTiter-Glo 72 h
[26] = measured here: combination with BGB IC40, at 0.05 µM
[27] = measured here: with BGB IC20 combination, at 0.5 µM
[28] = measured here: with cisplatin IC20 combination, at 0.5 µM
[29] = measured here: combination with cisplatin, at 0.5 µM
[30] = measured here: combination with cisplatin, at 5 µM

Cc1cc(C=CC#N)cc(C)c1Nc1ccnc(Nc2ccc(C#N)cc2)n1
fold change [1, 20]: 0.909 (inactive)
fold change [1, 21]: 0.615
cell count [1, 22]: 5740
cell count [1, 23]: 6310
z-score [2, 24]: -0.58 (inactive)
z-score [2, 25]: 1.5
inhibition ([3]; at 0.5 µM, stronger effect = higher value): -21.9% (inactive)
inhibition ([3]; measured here: combination with BGB IC20, at 0.005 µM): -35.7%
inhibition ([3]; measured here: combination with BGB IC40, at 0.005 µM): -21.8%
inhibition [3, 26]: -24.8%
inhibition ([3]; measured here: combination with cisplatin, at 0.5 µM, stronger effect = higher value): -44.6%
inhibition ([3]; measured here: combination with cisplatin, at 5 µM, stronger effect = higher value): -38.4%
inhibition ([4]; BGB combo, at 5 µM): -13%
inhibition ([4]; at 0.5 µM): -0.82% (inactive)
inhibition ([4]; cisplatin combo, at 5 µM): 4.37%
inhibition [4, 27]: -15.3%
inhibition [4, 28]: 22.4%
inhibition ([4]; single agent, at 5 µM): -11.3%
inhibition ([5]; BGB IC20 combo, at 0.005 µM): -0.887%
inhibition ([5]; BGB IC40 combo, at 0.005 µM): -17%
inhibition ([5]; BGB IC40 combo, at 0.05 µM): -41.8%
inhibition ([5]; at 0.5 µM): -20.3% (inactive)
inhibition ([5]; cisplatin combo, at 0.05 µM): -45.8%
inhibition ([5]; cisplatin combo, at 0.5 µM): -18.9%
inhibition ([5]; cisplatin combo, at 5 µM): -30.5%
inhibition ([5]; measured here: 5 uM single agent, at 5 µM): -25.1%
inhibition ([6]; at 0.5 µM): -21.6% (inactive)
inhibition [6, 26]: -25.9%
inhibition [6, 29]: 2.17%
inhibition [6, 30]: -13.4%
inhibition ([7]; at 0.5 µM): -10.2% (inactive)
inhibition ([7]; measured here: with BGB IC20, at 0.5 µM): -9.74%
inhibition ([7]; measured here: with BGB IC20, at 5 µM): -26.3%
inhibition ([7]; measured here: with cisplatin IC20, at 0.5 µM): -28.3%
inhibition ([7]; measured here: with cisplatin IC20, at 5 µM): -20.2%
inhibition ([7]; single agent, at 5 µM): 0.45%
inhibition ([8]; at 0.5 µM): -49.8% (inactive)
inhibition ([8]; measured here: combination with BGB at IC20, at 0.5 µM): -61.5%
inhibition ([8]; measured here: combination with cisplatin at IC20, at 0.5 µM): -40%
inhibition ([9]; at 0.5 µM): -1.33% (inactive)
inhibition ([9]; measured here: combo with BGB at IC20, at 0.5 µM): -1%
inhibition ([9]; measured here: combo with cisplatin at IC20, at 0.5 µM): -1.41%
inhibition ([10]; at 0.5 µM): 1.47% (inactive)
inhibition ([10]; measured here: inhibition with BGB combination, at 0.05 µM): -12.2%
inhibition ([10]; measured here: inhibition with cisplatin combination, at 0.05 µM): 6.05%
inhibition ([11]; at 0.5 µM): -13.3% (inactive)
inhibition [11, 29]: -13.5%
inhibition [11, 30]: -51.8%
inhibition ([12]; at 0.5 µM): -19.9% (inactive)
inhibition ([12]; measured here: BGB combination, at 0.5 µM): -6.06%
inhibition ([12]; measured here: BGB combination, at 5 µM): -3.72%
inhibition ([12]; measured here: cisplatin combination, at 0.5 µM): -45.9%
inhibition ([12]; measured here: cisplatin combination, at 5 µM): -32.4%
inhibition ([13]; BGB combination, concentration series, at 5 µM): 96.3%
inhibition ([13]; at 0.5 µM): 0.87% (inactive)
inhibition ([13]; cisplatin combination, concentration series, at 5 µM): 96.7%
inhibition [14]: 1.39% (inactive)
inhibition ([14]; measured here: combo with BGB IC20): -1.88%
inhibition ([14]; measured here: combo with cisplatin IC20): -1.66%
inhibition ([15]; at 0.5 µM): -3.04% (inactive)
inhibition ([15]; cisplatin combination, at 0.5 µM): -6.25%
inhibition ([15]; cisplatin combination, at 5 µM): -4.4%
inhibition ([15]; measured here: BGB IC40 combination 0.05 uM, at 0.05 µM): -11.4%
inhibition ([15]; single agent, at 5 µM): -18.3%
inhibition ([16]; at 0.5 µM): -10.6% (inactive)
inhibition ([16]; cisplatin combo, at 5 µM): 14.8%
inhibition ([16]; measured here: BGB IC40 combination, at 0.05 µM): -40.8%
inhibition [16, 29]: 0.155%
inhibition ([16]; single agent, at 5 µM): -17.1%
inhibition ([17]; at 0.5 µM): -12.8% (inactive)
inhibition [17, 27]: -13.1%
inhibition [17, 28]: -15.2%
inhibition ([17]; single agent, at 0.05 µM): 1.38%
inhibition ([17]; single agent, at 5 µM): -26.3%

CNCC(O)c1ccc(OC(=O)C(C)(C)C)c(OC(=O)C(C)(C)C)c1 (stereo not drawn)
survival [18]: 4.83 (inactive)
parasite load remaining [19]: 97.5% (inactive) and 55.6% (inactive)
viability [19]: 100% and 75.1%
fold change [1, 20]: 0.893 (inactive)
fold change [1, 21]: 0.873
cell count [1, 22]: 8640
cell count [1, 23]: 9680
z-score [2, 24]: -1.22 (inactive)
z-score [2, 25]: -0.55
